Values joined by “and” are separate entries in the source; they are usually repeats but may differ in a detail not shown here. Equal values may be shown once. Values without a mark were called inactive. Results filed as inconclusive are left out. Active and inactive are the calls of the source. Unless noted, the call rests on the fitted dose curve; in most records, active means well fitted curve in the direction sought with a large enough effect in the repeat runs; inconclusive means weak or mixed curves; inactive means no such curve, though single readings can be large; an effect the other way counts as inactive or inconclusive.

A short description of test [1]: qHTS assay for small molecules that induce genotoxicity in human embryonic kidney cells expressing luciferase-tagged ATAD5 (AID 651632). Further: nearly all actives have a fitted effect of over 15% in size. Put shortly: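 DMSO vehicle served as the control. HEK293T reporter cells, 16 hr at 37C, then 30 min Amplite at room temperature; ATAD5 induction is measured as luciferase activity.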
For orientation: qHTS replaces the single test concentration by a dilution series.

Test [2] can be described thus: qHTS assay to test for compound auto fluorescence at 590 nm (red) in HepG2 cells (AID 720674). Put shortly:
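HepG2 cells, 2,000 per well in MEM with 10% FBS, attached overnight at 37 C, then got 23 nL compound or DMSO. After 1 hr at 37 C, 5% CO2, red fluorescence was read at 540/590 nm against Rose Bengal sodium as reference.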

A short description of test [3]: qHTS assay to test for compound auto fluorescence at 460 nm (blue) in HEK293 cells (AID 720678). A digest of the protocol: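 Blue read-out at excitation 405 nm and emission 460 nm follows overnight compound exposure of HEK293 cells at 37C in 5% CO2. Activity is given as auto fluorescence equivalency to triamterene.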
The nature of test [4]: qHTS assay to test for compound auto fluorescence at 535 nm (green) in HEK293 cells (AID 720680).
Test [5] can be described thus: qHTS assay to test for compound auto fluorescence at 460 nm (blue) in HEK293 cell free culture (AID 720681). Put shortly: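 Compounds were added to cell-free DMEM with 10% FBS and fluorescence read directly. The blue channel used 405 nm excitation and 460 nm emission, with triamterene as the reference fluorophore.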
Test [6] is described as follows: qHTS assay to test for compound auto fluorescence at 535 nm (green) in HEK293 cell free culture (AID 720682). Put shortly:
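Steps: dispense DMEM/10% FBS into empty wells; pin in compound or DMSO; measure fluorescence at 485/535 nm. Values are fluorescein equivalents.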

Test [7] in a line: qHTS assay to test for compound auto fluorescence at 590 nm (red) in HEK293 cell free culture (AID 720683). A digest of the protocol:
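Cell-free wells of DMEM with 10% FBS received compound, and intrinsic fluorescence was read at excitation/emission 540/590 nm. Values expressed as equivalence to Rose Bengal sodium.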

Test [8] in a line: qHTS assay for identifying genotoxic compounds that show differential cytotoxicity against isogenic chicken DT40 cell lines with known DNA damage response pathways - wild type cell line (AID 743012). Further: nearly all actives have a fitted effect of over 60% in size. Further: potency means the concentration at half of the fitted maximal effect. A digest of the protocol:
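Viability of DNA repair-proficient chicken DT40 cells was assessed by CellTiter-Glo luminescence following 40 h compound exposure at 37 C/5% CO2.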

A short description of test [9]: qHTS assay for identifying genotoxic compounds that show differential cytotoxicity against isogenic chicken DT40 cell lines with known DNA damage response pathways - Rev3 mutant cell line (AID 743014). Further: nearly all actives have a fitted effect of over 55% in size. Further: potency means the concentration at half of the fitted maximal effect.
The nature of test [10]: qHTS assay for identifying genotoxic compounds that show differential cytotoxicity against isogenic chicken DT40 cell lines with known DNA damage response pathways - Rad54/Ku70 mutant cell line (AID 743015). Further: nearly all actives have a fitted effect of over 60% in size. Further: potency means the concentration at half of the fitted maximal effect.
A short description of test [11]: qHTS assay to identify small molecule antagonists of the estrogen related receptor (ERR) signaling pathway from Tox21 library (AID 1224848). Further: nearly all actives have a fitted effect of over 50% in size. Further: potency means the concentration at half of the fitted maximal effect. A digest of the protocol: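 Quantitative high-throughput format: ERR reporter cells (2,000/well) pre-incubated 6 h, treated 18 h at 37 C with compounds in DMSO alongside positive and negative controls, then read by ONE-Glo luminescence.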

Test [12] deals with Estrogen receptor beta (Homo sapiens) (UniProt Q92731). As to the kind of experiment: qHTS assay to identify small molecule agonists of the estrogen receptor beta (ER-beta) signaling pathway (AID 1259377; active means well fitted activation curve with a large enough effect in the signal ratio in the repeat runs, not every such curve was filed as active; the % refers to the signal ratio). Put shortly: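 A UAS-controlled beta-lactamase reporter in ER-beta-UAS-bla HEK293T cells reports receptor activation. Compounds act for 16 hr at 37C in 2% charcoal-stripped serum, and a FRET substrate is read by fluorescence after 2 hours.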

The target of test [13] is Progesterone receptor (Homo sapiens) (UniProt P06401). As to the kind of experiment: qHTS assay to identify small molecule agonists of the progesterone receptor (PR) signaling pathway (AID 1346784; calls by dose curve; further: nearly all actives have a fitted effect of over 30% in size). A digest of the protocol:
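Agonist mode, quantitative HTS format in a HEK 293T line expressing a UAS-controlled beta-lactamase reporter; 16 hr compound exposure at 37C in 2% charcoal-stripped FBS, then LiveBLAzer B/G FRET fluorescence.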

The target of test [14] is Thyrotropin-releasing hormone receptor (Homo sapiens) (UniProt P34981). As to the kind of experiment: qHTS assay to identify small molecule antagonists of the thyrotropin-releasing hormone receptor (TRHR) signaling pathway (AID 1346877; active means well fitted inhibition curve with a large enough effect in the repeat runs, not every such curve was filed as active; further: series mostly up to about 51 µM). Put shortly:
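Calcium signal in dye-loaded TRHR/HEK293 cells; compounds added 5 min before TRH (1 nM final); fluorescence monitored 3 min at 1 s steps.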

The target in test [15] is Thyrotropin receptor (Homo sapiens) (UniProt P16473). As to the kind of experiment: qHTS assay to identify small molecule agonists of the thyroid stimulating hormone receptor (TSHR) signaling pathway (AID 1224843; calls by dose curve; further: nearly all actives have a fitted effect of over 45% in size; further: potency means the concentration at half of the fitted maximal effect). A digest of the protocol: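 Agonist-mode screen: TSHR HEK293 cells received test chemicals for half an hour at room temperature, then HTRF cAMP detection reagents for one hour prior to fluorescence measurement. Each chemical ran as a 15-concentration series, triplicated.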

The nature of test [16]: qHTS RealTime-Glo MT Cell Viability Assay in HEK293 cells - 8 hour (AID 1224887). Further: nearly all actives have a fitted effect of over 50% in size. Further: potency means the concentration at half of the fitted maximal effect. Put shortly: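 Kinetic, non-lysing viability readout. Seed HEK293 (600/well) with reagent, incubate 5 h at 37 C/5% CO2, pin 23 nL compound in DMSO, incubate at 37 C, read luminescence at 0, 8, 16, 24, 32, 40 h.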
For test [17], the target named is Estrogen receptor (Homo sapiens) (UniProt P03372). As to the kind of experiment: qHTS assay to identify small molecule antagonists of the estrogen receptor alpha (ER-alpha) signaling pathway using the BG1 cell line in the presence of 0.1 nM 17-beta-estradiol (AID 1259244). Further: nearly all actives have a fitted effect of over 50% in size. Further: potency means the concentration at half of the fitted maximal effect. Put shortly:
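Luciferase signal from VM7Luc4E2 ERE-reporter cells, co-dosed with test compound and 0.1 nM final 17beta-estradiol for 22 h, read with ONE-Glo.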

The target of test [18] is Thyrotropin receptor (Homo sapiens) (UniProt P16473). As to the kind of experiment: qHTS assay to identify small molecule antagonists of the thyroid stimulating hormone receptor (TSHR) signaling pathway (AID 1259385; calls by dose curve; further: nearly all actives have a fitted effect of over 20% in size; further: potency means the concentration at half of the fitted maximal effect). A digest of the protocol:
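TSHR-HEK293 cells (800/well) plated 18 h, then compounds with Ro20-1724 and TSH at 1.5 ng/mL final, 30 min at room temperature. cAMP quantified by HTRF (cAMP-d2/anti-cAMP-cryptate, 1 h); 15 concentrations in triplicate.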

Test [19] is described as follows: qHTS assay to identify small molecule agonists of the progesterone receptor (PR) signaling pathway - cell viability counter screen (AID 1346799; calls by dose curve; further: nearly all actives have a fitted effect of over 45% in size; further: potency means the concentration at half of the fitted maximal effect). Put shortly:
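Counter screen for cytotoxicity: compound-treated PR-UAS-bla HEK293T cells (16 hr, 37C, 5% CO2) were assayed with CellTiter-Glo, luminescence measured after 30 min at room temperature.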

Test [20] has as its target Androgen receptor (Homo sapiens) (UniProt P10275). As to the kind of experiment: qHTS assay to identify small molecule agonists of the androgen receptor (AR) signaling pathway in the presence of an antagonist (AID 1259381; calls by dose curve; further: nearly all actives have a fitted effect of over 15% in size). A digest of the protocol: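 Plated MDA-kb2 cells (3,000/well) were pre-incubated 5hr, given nilutamide (3.0uM final) or buffer, then dosed with compounds in DMSO at 15 concentrations. Luciferase activity was quantified by luminescence after 16hr at 37C.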

Chain of Thyrotropin receptor (Homo sapiens) (P16473 whole entry, looked up): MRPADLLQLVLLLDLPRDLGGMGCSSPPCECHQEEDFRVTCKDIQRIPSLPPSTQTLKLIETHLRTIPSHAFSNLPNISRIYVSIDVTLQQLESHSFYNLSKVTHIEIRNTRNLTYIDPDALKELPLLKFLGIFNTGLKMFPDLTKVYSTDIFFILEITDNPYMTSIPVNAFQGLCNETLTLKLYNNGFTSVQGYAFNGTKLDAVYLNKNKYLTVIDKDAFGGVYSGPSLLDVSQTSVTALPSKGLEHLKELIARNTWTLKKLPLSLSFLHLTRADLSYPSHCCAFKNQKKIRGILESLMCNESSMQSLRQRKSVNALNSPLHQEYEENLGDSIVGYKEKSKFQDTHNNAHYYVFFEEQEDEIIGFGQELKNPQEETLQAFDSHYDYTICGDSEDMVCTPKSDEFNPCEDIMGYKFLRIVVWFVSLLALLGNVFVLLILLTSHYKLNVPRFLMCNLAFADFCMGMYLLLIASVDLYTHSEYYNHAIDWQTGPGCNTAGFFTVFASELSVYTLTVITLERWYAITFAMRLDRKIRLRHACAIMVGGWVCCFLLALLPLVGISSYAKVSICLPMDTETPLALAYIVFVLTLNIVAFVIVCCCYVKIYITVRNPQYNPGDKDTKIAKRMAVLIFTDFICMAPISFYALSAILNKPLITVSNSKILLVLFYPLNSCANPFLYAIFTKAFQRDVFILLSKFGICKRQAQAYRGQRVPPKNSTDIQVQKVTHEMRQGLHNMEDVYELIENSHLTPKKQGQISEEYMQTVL
Chain of Thyrotropin-releasing hormone receptor (Homo sapiens) (P34981 whole entry, looked up): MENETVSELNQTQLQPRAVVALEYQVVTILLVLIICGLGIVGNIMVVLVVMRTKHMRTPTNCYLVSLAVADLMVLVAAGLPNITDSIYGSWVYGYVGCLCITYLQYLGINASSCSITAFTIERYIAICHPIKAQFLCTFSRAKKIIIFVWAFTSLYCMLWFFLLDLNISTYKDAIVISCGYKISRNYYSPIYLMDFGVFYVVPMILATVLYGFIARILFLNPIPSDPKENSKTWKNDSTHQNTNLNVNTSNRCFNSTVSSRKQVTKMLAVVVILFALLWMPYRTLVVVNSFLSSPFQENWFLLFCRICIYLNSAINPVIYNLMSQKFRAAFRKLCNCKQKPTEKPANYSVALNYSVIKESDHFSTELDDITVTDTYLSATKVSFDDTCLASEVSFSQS
Chain of Estrogen receptor (Homo sapiens) (P03372 whole entry, looked up): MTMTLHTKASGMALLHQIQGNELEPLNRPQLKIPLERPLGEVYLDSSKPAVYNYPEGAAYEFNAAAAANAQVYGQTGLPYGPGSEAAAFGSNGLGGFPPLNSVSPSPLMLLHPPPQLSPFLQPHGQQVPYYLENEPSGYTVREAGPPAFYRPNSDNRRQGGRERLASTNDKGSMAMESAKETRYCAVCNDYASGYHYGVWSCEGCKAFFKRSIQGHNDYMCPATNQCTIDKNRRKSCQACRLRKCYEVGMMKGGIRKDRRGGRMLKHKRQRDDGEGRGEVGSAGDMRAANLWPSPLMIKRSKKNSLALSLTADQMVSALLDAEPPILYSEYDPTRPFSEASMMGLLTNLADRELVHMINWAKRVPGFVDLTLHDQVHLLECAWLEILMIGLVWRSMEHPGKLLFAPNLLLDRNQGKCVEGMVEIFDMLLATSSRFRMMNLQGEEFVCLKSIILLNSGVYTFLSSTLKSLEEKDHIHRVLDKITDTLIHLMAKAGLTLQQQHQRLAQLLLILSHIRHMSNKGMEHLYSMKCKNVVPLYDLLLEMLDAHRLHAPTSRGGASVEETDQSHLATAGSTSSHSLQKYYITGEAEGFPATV
Chain of Androgen receptor (Homo sapiens) (P10275 whole entry, looked up): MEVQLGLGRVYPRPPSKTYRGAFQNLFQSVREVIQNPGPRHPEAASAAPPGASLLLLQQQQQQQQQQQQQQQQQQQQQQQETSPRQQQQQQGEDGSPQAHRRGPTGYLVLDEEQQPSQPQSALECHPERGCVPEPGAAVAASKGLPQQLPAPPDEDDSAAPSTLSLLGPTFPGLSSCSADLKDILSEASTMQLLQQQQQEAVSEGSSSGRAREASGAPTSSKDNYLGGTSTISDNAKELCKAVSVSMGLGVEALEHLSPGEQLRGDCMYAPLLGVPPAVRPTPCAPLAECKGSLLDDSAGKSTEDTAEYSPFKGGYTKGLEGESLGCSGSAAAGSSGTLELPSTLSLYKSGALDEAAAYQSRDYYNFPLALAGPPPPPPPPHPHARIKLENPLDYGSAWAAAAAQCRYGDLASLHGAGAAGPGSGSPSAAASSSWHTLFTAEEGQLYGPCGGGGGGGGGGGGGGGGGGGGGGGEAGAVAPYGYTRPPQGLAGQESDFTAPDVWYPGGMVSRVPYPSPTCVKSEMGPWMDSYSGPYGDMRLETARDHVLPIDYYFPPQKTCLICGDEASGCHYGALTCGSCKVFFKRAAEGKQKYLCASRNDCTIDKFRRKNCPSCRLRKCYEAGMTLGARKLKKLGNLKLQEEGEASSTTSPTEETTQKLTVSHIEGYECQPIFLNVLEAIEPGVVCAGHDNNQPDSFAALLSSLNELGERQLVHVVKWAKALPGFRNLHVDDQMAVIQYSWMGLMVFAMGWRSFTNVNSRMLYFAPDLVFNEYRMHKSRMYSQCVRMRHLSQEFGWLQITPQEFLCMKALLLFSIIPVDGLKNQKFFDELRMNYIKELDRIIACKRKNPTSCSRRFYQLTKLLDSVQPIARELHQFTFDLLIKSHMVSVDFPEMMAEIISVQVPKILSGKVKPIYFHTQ
Chain of Progesterone receptor (Homo sapiens) (P06401 whole entry, looked up): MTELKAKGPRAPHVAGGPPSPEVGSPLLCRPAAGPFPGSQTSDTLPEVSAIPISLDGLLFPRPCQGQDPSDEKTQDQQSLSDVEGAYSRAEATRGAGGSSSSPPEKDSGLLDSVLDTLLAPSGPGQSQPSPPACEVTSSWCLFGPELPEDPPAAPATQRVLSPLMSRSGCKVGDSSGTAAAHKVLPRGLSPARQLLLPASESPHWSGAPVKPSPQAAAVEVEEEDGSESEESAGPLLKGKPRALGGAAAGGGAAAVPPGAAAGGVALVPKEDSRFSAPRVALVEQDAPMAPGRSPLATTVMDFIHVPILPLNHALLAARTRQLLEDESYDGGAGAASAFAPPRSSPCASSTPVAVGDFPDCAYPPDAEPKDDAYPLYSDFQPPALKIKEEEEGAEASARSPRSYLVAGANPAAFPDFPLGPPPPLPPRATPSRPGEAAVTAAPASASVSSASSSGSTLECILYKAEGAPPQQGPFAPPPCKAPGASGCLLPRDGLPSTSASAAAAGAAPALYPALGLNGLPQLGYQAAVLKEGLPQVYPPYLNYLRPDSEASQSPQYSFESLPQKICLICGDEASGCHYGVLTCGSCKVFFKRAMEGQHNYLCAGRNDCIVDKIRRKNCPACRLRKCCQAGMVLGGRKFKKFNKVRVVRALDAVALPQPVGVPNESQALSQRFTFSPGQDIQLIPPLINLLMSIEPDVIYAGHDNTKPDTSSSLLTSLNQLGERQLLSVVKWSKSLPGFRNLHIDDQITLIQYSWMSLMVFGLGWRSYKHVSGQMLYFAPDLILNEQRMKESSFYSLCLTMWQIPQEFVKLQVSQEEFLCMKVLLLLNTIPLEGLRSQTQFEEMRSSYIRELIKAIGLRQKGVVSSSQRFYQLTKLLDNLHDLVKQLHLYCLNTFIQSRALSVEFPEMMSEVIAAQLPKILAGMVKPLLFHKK
Chain of Estrogen receptor beta (Homo sapiens) (Q92731 whole entry, looked up): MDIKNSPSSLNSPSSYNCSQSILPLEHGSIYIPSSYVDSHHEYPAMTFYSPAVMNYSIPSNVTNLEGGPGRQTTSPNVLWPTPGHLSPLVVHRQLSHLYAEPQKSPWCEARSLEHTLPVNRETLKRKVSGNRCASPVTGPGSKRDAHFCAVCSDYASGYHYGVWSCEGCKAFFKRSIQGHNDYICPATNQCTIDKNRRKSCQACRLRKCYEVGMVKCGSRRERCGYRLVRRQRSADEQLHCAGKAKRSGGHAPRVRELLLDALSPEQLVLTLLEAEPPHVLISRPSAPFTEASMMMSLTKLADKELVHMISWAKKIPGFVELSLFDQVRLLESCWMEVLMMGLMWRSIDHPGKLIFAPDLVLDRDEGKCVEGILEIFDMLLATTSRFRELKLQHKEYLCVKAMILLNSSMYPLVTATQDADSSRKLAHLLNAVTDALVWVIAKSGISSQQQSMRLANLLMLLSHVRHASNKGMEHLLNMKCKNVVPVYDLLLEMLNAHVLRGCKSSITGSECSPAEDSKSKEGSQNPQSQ

With `O=C(Nc1ccccc1-c1ccc(Cl)cc1)c1cccnc1Cl`, the Potency result in [1], in test [3], in test [4], in test [5] and in test [6] was “inactive” in each case. The call in [2], in test [7], in [12], in test [13] and in [14] was inactive. The Potency in test [8] is 57.8 µM (active); in test [9], 67.4 µM (active); in test [10], 66.7 µM (active); in test [11] it was 32.5 µM (active).

In the case of `CC1COC(Cn2cncn2)(c2ccc(Oc3ccc(Cl)cc3)cc2Cl)O1` (stereo unspecified), the Potency result in test [1], in [3], in test [4], in test [5], in test [6] and in test [15] was “inactive” throughout. For the same compound, the call in test [2], in test [7] and in [12] was inactive. Besides, the Potency in test [8] was 1.37 µM (active); in test [9], 0.686 µM (active); in test [10], 2.43 µM (active); in [11], 4.33 µM (active); in [16], 21.9 µM (active); in test [17], 10.9 µM (active).

On to `COc1ccc(C(c2ccc(OC)cc2)C(Cl)(Cl)Cl)cc1`, for which the Potency result in test [1], in test [4], in [5] and in [6] was “inactive” throughout. Also, the compound was called inactive in test [2], in test [7] and in [14]. The Potency in [8] was 19.2 µM (active); in test [9], 44.4 µM (active); in test [10] it was 39.2 µM (active); in test [11], 30.5 µM (active).

Turning to `CC(c1ccccc1)(c1ccc(O)cc1)c1ccc(O)cc1`, the Potency is 15.4 µM (active) in [15] and 61.1 µM (active) in [11]. Moreover, the Potency result in [17] and in test [18] was “inactive” throughout. The call in test [12] and in [14] was inactive.

As to `CN1CSC(=S)N(C)C1`, the Potency result in [1], in [3], in [4], in test [5], in [6] and in test [15] was “inactive” throughout. For the same compound, the Potency result in test [16] and in [18] was “inactive” each time. In addition, the call in test [2], in test [7], in test [13] and in test [14] was inactive. Moreover, the Potency in [8] is 6.08 µM (active) and 5.43 µM (active); in [9], 5.42 µM (active) and 5.43 µM (active); in [10], 6.08 µM (active) and 4.84 µM (active); in [11], 4.83 µM (active) and 13.6 µM (active); in test [17], 13.6 µM (active) and 17.2 µM (active); in test [19], 24.3 µM (active).

Consider `ClC1=C(Cl)[C@]2(Cl)[C@@H]3[C@@H](Cl)[C@H]4O[C@H]4[C@@H]3C1(Cl)C2(Cl)Cl`, for which the Potency result in test [1], in test [4] and in test [6] was “inactive” throughout. Also, the outcome in test [7], in [12] and in [13] was inactive. The Potency in test [8] was 61.1 µM (active); in [9], 34.4 µM (active); in test [10] it was 61.1 µM (active).

For `Oc1c(I)cc(I)cc1I`, the Potency entry in test [15], in test [16], in test [20], in test [18] and in [19] was “inactive” each time. Besides, in test [13], the outcome was inactive.

On to `N#Cc1cc([N+](=O)[O-])ccc1N`, for which the Potency entry in test [15], in test [11], in [16], in [17], in test [18] and in [19] was “inactive” each time. Further, the compound was classed as inactive in test [12], in test [13] and in [14].

On to `CCOC(=O)C(O)(c1ccc(Cl)cc1)c1ccc(Cl)cc1`, for which the Potency result in [1], in test [3], in test [4], in [5], in [6] and in [20] was “inactive” throughout. In addition, the outcome in test [2], in [7], in test [12], in test [13] and in test [14] was inactive. Besides, the Potency in test [8] was 6.18 µM (active) and 19.3 µM (active); in [9], 2.19 µM (active) and 24.3 µM (active); in test [10], 3.9 µM (active) and 17.2 µM (active); in test [16], 22.1 µM (active); in test [17], 61.1 µM (active).

Turning to `O=S(=O)(C(Cl)(Cl)Cl)C(Cl)(Cl)Cl`, the Potency in test [11] was 54.5 µM (active); in test [16] it was 15.5 µM (active); in test [17], 27.3 µM (active). Moreover, the Potency entry in [20] and in test [19] was “inactive” each time. In addition, the outcome in test [13] was inactive.

For the compound `CO/C=C(/C(=O)OC)c1ccccc1Oc1cc(Oc2ccccc2C#N)ncn1`, the Potency result in test [1], in test [3], in test [4], in [5], in test [6] and in test [20] was “inactive” each time. Also, the compound was called inactive in test [2], in test [7] and in test [14]. Also, the Potency in test [8] is 0.0731 µM (active); in [9], 0.103 µM (active); in [10], 0.312 µM (active); in test [11], 2.06 µM (active); in test [17], 5.18 µM (active); in test [18], 61.1 µM (active).

In the case of `Cc1cc(C)c(C(=O)P(=O)(c2ccccc2)c2ccccc2)c(C)c1`, the Potency result in [15], in test [17], in test [20] and in test [18] was “inactive” each time. The Potency in test [11] was 54.5 µM (active); in [16], 43.6 µM (active).

On to `Nc1cccc([N+](=O)[O-])c1`, for which the outcome in [12] was inactive.

`Cc1cccc(C)c1[N+](=O)[O-]`: in test [12], the call was inactive.

In the case of `Brc1ccc(Br)c(Br)c1`, the outcome in test [12] was inactive.

With `Oc1c(Cl)ccc(Cl)c1Cl`, the compound was classed as inactive in [13].

On to `Clc1ccccc1-c1ccccc1Cl`, for which the Potency result in test [1], in test [3], in test [5], in test [6], in test [8] and in test [9] was “inactive” throughout. The Potency entry in [10] and in test [19] was “inactive” in each case. Also, the compound was classed as inactive in test [2], in test [7] and in test [13].
